Results from PubChem BioAssay (NCATS).
Values joined by “and” are separate entries in the source; they are usually repeats but may differ in a detail not shown here. Identical values can stand only once. Inconclusive results are not listed. Active and inactive are the calls of the source. Calls follow the shape of the dose curve; as a rule, active = well fitted curve in the direction sought with a large enough effect; inconclusive = small, poorly fitted or top-dose-only effect, or another doubt; inactive = no such curve, though single readings can be large; an effect the other way counts as inactive or inconclusive.

Assays:
[1] = target: Cellular tumor antigen p53 (Homo sapiens) (UniProt P04637); experiment: Primary qHTS for small molecule compounds that upregulate eGFP-tagged delta133p53alpha (in N-terminal) cells. (AID 2060322); conditions: NCI-H358 eGFP-delta133p53alpha fluorescence, 24 h; activation: active compounds read high; also: nearly all actives have a fitted effect of over 75% in size; also: potency is read from the fitted curve at half-maximal effect;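 as to activation: cells pre-induced with doxycycline then dosed without doxycycline; series mostly up to about 56 µM; 0% = DMSO vehicle and 100% = reference activator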
Procedure, shortened: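 NCI-H358 cells pre-induced 24 h with 10 ng/ml doxycycline for eGFP-delta133p53alpha, plated dox-free and exposed 24 h at 37C to titrated compounds. Fixed, Hoechst-stained; gated GFP peak intensity by laser scanning cytometry, normalized to DMSO (0%) and 57.5 uM 5-azacytidine (100%).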

[2] = target: Aldehyde dehydrogenase, mitochondrial (Homo sapiens) (UniProt P05091); experiment: qHTS for Inhibitors of the Aldehyde Dehydrogenase Family (ALDH2) Primary screen (AID 2061308);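 also: plate controls were vehicle for no effect and reference inhibitor for full effect; nearly all actives have a fitted effect of over 55% in size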
[3] = target: Retinaldehyde dehydrogenase 3 (Homo sapiens) (UniProt P47895); experiment: qHTS for Inhibitors of the Aldehyde Dehydrogenase Family (ALDH1A3) Primary screen (AID 2061315);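 also: plate controls were DMSO vehicle for no effect and reference inhibitor for full effect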
[4] = BET inhibitor-based combinations targeting novel dependencies in MECOM-rearranged (r) AML: OCI-AML3 cell line (AID 2202232); conditions: Potency: OCI-AML3 viability; also: nearly all actives have a fitted effect of over 35% in size; also: potency is read from the fitted curve at half-maximal effect
Procedure, shortened: (§1)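 Cells were plated at 500 per well and exposed to an 11-point dose series of each drug for 48 hr. Viability was measured by CellTiter-Glo luminescence, normalized to DMSO and empty-well controls, and summarized as AUC and per-cell-line Z-AUC.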

[5] = BET inhibitor-based combinations targeting novel dependencies in MECOM-rearranged (r) AML: MV-4-11 cell line (AID 2202233); also: potency is read from the fitted curve at half-maximal effect; nearly all actives have a fitted effect of over 45% in size
Procedure, shortened: (§2)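 Activity is given as area under the curve and as Z-AUC, mean-centred within each cell line. It comes from 11-point dose curves normalized to DMSO and empty wells. CellTiter-Glo luminescence was read after 48 hr drug exposure of 500 cells/well.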

[6] = BET inhibitor-based combinations targeting novel dependencies in MECOM-rearranged (r) AML: HNT-34 cell line (AID 2202234); also: nearly all actives have a fitted effect of over 35% in size; also: potency is read from the fitted curve at half-maximal effect
Procedure, shortened: as §2

[7] = BET inhibitor-based combinations targeting novel dependencies in MECOM-rearranged (r) AML: UCSD-AML1 cell line (AID 2202235); also: nearly all actives have a fitted effect of over 40% in size; also: potency is read from the fitted curve at half-maximal effect
Procedure, shortened: as §2

[8] = BET inhibitor-based combinations targeting novel dependencies in MECOM-rearranged (r) AML: AML-191 cell line (AID 2202236; also: nearly all actives have a fitted effect of over 35% in size; also: potency is read from the fitted curve at half-maximal effect)
Procedure, shortened: as §1

[9] = BET inhibitor-based combinations targeting novel dependencies in MECOM-rearranged (r) AML: AML-194 cell line (AID 2202237; also: nearly all actives have a fitted effect of over 40% in size; also: potency is read from the fitted curve at half-maximal effect)
Procedure, shortened: as §1

[10] = BET inhibitor-based combinations targeting novel dependencies in MECOM-rearranged (r) AML: SET-2 cell line (AID 2202231); conditions: SET-2 AML cells viability, CellTiter-Glo luminescence, 48 h; viability: active compounds read low, series mostly up to about 46 µM;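 also: plate controls were DMSO treated cells for no effect and wells without cells for full effect; nearly all actives have a fitted effect of over 35% in size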
Procedure, shortened: as §1

Cellular tumor antigen p53 (Homo sapiens), sequence (P04637 whole entry, looked up): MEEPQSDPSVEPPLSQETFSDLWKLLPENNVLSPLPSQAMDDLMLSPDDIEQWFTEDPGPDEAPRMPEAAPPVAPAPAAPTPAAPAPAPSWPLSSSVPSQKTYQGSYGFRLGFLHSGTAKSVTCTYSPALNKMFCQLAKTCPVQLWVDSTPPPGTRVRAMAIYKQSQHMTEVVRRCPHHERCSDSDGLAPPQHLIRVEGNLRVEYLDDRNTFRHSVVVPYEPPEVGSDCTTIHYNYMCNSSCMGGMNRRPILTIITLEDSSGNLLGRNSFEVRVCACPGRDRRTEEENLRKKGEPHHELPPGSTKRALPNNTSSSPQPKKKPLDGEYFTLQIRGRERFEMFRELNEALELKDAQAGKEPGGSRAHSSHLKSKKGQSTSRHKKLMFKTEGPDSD

COCCCc1sc(-c2ccccc2)nc1C(=O)Nc1ccccc1-c1nc2cc(CN3CCCC3)cnc2s1
inactive: activation [1] -4.33% | Potency [2] | Potency [3]
active: Potency [4] 9.1 µM

CCc1nc(C(N)=O)c(Nc2ccc(N3CCC(N4CCN(C)CC4)CC3)c(OC)c2)nc1NC1CCOCC1
active: Potency [4] 5.9 µM | Potency [5] 0.059 µM | Potency [6] 1.48 µM | Potency [7] 2.63 µM | Potency [8] 2.63 µM | Potency [9] 3.32 µM
inactive: activation [1] -44.7% | Potency [2] | Potency [3]

COc1cc2c(Oc3ccc4[nH]c(C)cc4c3F)ncnc2cc1OCCCN1CCCC1
active: Potency [1] 24.3 µM and 23.9 µM | Potency [4] 13.2 µM | Potency [5] 18.6 µM | Potency [6] 11.8 µM | Potency [7] 16.6 µM | Potency [8] 20.9 µM | Potency [9] 10.5 µM
inactive: Potency [2] | Potency [3]

O=C(CC12CC3CC(CC(C3)C1)C2)Nc1cccc2nc(NCCNCCO)ccc12
inactive: activation [1] 11.8% and 6.68% | Potency [2] | Potency [3] | viability [10] 114% | Potency [8]

Cc1[nH]c(/C=C2\C(=O)Nc3ccc(F)cc32)c(C)c1C(=O)NCCN1CCCC1
inactive: Potency [2] | Potency [3]
active: Potency [1] 2.69 µM | Potency [4] 8.11 µM | Potency [5] 0.0323 µM | Potency [6] 3.62 µM | Potency [8] 6.45 µM | Potency [9] 7.23 µM

CCn1nc(C2CCN(C(=O)CCO)CC2)nc1-c1cnc(N)c(-c2nnc(C(C)(C)C)o2)n1
inactive: activation [1] 6.33% | Potency [2] | Potency [3]
active: Potency [4] 1.18 µM | Potency [5] 5.9 µM | Potency [6] 16.6 µM

Cc1nn(Cc2ccccc2Cl)c(C)c1CN(C)CC(O)COc1ccc(Cl)cc1 (stereo not drawn)
inactive: activation [1] 32.2% | Potency [2] | Potency [3] | Potency [7]
active: Potency [4] 16.6 µM | Potency [5] 20.9 µM | Potency [6] 20.9 µM | Potency [8] 23.5 µM

CC(C)c1cc(CNc2nc(Nc3cc(C4CC4)[nH]n3)cc(N3CCN(C)CC3)n2)on1
active: Potency [1] 4.26 µM | Potency [4] 4.68 µM | Potency [5] 0.0742 µM | Potency [6] 0.0934 µM | Potency [7] 0.742 µM | Potency [8] 0.0833 µM | Potency [9] 0.0934 µM
inactive: Potency [2] | Potency [3]

COc1nccc(-c2c(-c3ccc(F)cc3)ncn2C2CCNCC2)n1
active: Potency [5] 20.9 µM | Potency [7] 16.6 µM | Potency [8] 20.9 µM
inactive: activation [1] 2.68% | Potency [2] | Potency [3] | Potency [4]

CNc1nc(C)nc(N[C@H]2CCC[C@@H](C(=O)NCc3ccc(C#N)cc3C(F)(F)F)C2)n1
inactive: activation [1] 10% | Potency [2] | Potency [3] | Potency [4] | Potency [6] | Potency [7] | Potency [9]
active: Potency [5] 16.6 µM

C[C@@H](Oc1cc(-c2cnn(C3CCNCC3)c2)cnc1N)c1c(Cl)ccc(F)c1Cl
active: Potency [4] 5.9 µM | Potency [5] 2.35 µM | Potency [6] 1.18 µM | Potency [7] 1.66 µM | Potency [8] 1.18 µM | Potency [9] 1.48 µM
inactive: activation [1] -17.6% | Potency [2] | Potency [3]

CCCCCN(CCC12CC3CC(CC(C3)C1)C2)C(=O)NCCCc1ccncc1
active: Potency [1] 23.9 µM | Potency [4] 18.6 µM | Potency [5] 13.2 µM | Potency [7] 14.8 µM
inactive: Potency [2] | Potency [3]

CC1=C(C(=O)Nc2cc3cn[nH]c3cc2F)C(c2ccc(Cl)cc2F)N=C(c2ccnc(Cl)c2)N1 (stereo not drawn)
active: Potency [4] 16.6 µM | Potency [5] 5.9 µM
inactive: activation [1] -24.2% and 5.36% | Potency [2] | Potency [3]

Nc1nc(Nc2ccc(S(N)(=O)=O)cc2)nn1C(=O)c1c(F)cccc1F
active: Potency [1] 24.3 µM and 9.53 µM | Potency [4] 2.95 µM | Potency [5] 1.66 µM | Potency [6] 2.95 µM | Potency [7] 2.09 µM | Potency [8] 2.35 µM | Potency [9] 3.72 µM
inactive: Potency [2] | Potency [3]

COc1nc(-c2ccc3c(c2)OCO3)n(-c2ccc(NC(=O)CSc3ccccc3)cc2)n1
inactive: activation [1] 2.57% and -11.7% | Potency [2] | Potency [3] | viability [10] 97.5% | Potency [8] | Potency [9]

CCN1CCC(n2cc(CNc3cc(Cl)c4ncc(C#N)c(Nc5ccc(F)c(Cl)c5)c4c3)nn2)CC1
inactive: Potency [2] | Potency [3] | Potency [7]
active: Potency [1] 16.9 µM | Potency [4] 16.6 µM | Potency [5] 20.9 µM

Cc1cc2c(F)c(Oc3ncnn4cc(OCC(C)OC(=O)C(C)N)c(C)c34)ccc2[nH]1 (stereo not drawn)
active: Potency [4] 11.8 µM | Potency [5] 11.8 µM
inactive: activation [1] -1.79% | Potency [2] | Potency [3]

CC(=O)O[C@]1(C(C)=O)CC[C@H]2[C@@H]3C[C@H](C)C4=CC(=O)CC[C@]4(C)[C@H]3CC[C@@]21C
active: Potency [4] 14.8 µM | Potency [5] 18.6 µM | Potency [6] 8.33 µM | Potency [7] 10.5 µM | Potency [8] 9.34 µM | Potency [9] 9.34 µM
inactive: activation [1] -7.53% and -21% | Potency [2] | Potency [3]
